Experiment [1] can be described thus: qHTS of pediatric cancer cell lines to identify multiple opportunities for drug repurposing: Primary screen for BT-37 cells (AID 1347094). Further: potency means the concentration at half of the fitted maximal effect. In outline:
(§1)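 CRCs from 8- or 11-point titrations (lowest final 0.59 nM NPC, 0.78 nM MIPE). Cell viability: CellTiter-Glo after 48 h incubation, 15 min room-temperature development, luminescence imaging.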

Experiment [2] in a line: qHTS of pediatric cancer cell lines to identify multiple opportunities for drug repurposing: Primary screen for NB-EBc1 cells (AID 1347095). Further: potency means the concentration at half of the fitted maximal effect. In outline: as §1
A general note: qHTS replaces the single test concentration by a dilution series.

The nature of experiment [3]: qHTS of pediatric cancer cell lines to identify multiple opportunities for drug repurposing: Primary screen for Saos-2 cells (AID 1347097). Further: nearly all actives have a fitted effect of over 40% in size. Further: potency means the concentration at half of the fitted maximal effect. In outline:
as §1

Experiment [4] is described as follows: qHTS of pediatric cancer cell lines to identify multiple opportunities for drug repurposing: Primary screen for SK-N-SH cells (AID 1347098).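 Further: DMSO served as neutral control and bortezomib at 2.3 µM as positive control; nearly all actives have a fitted effect of over 65% in size.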 In outline: (§2)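 Cells (500-1,000/well) rested 5 h, then received compounds for 48 h; metabolically active cells were measured by CellTiter-Glo luminescence. Final concentrations spanned up to 46 µM (MIPE, 11-point) or 0.59 nM-46 µM (NPC, 8-point) in primary screens, 11-point in follow-ups.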

Experiment [5] in a line: qHTS of pediatric cancer cell lines to identify multiple opportunities for drug repurposing: Primary screen for NB1643 cells (AID 1347099). Further: nearly all actives have a fitted effect of over 50% in size. Further: potency means the concentration at half of the fitted maximal effect. Summed up: as §1
A short description of experiment [6]: qHTS of pediatric cancer cell lines to identify multiple opportunities for drug repurposing: Primary screen for LAN-5 cells (AID 1347100). Further: potency means the concentration at half of the fitted maximal effect. In outline:
(§3)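 Cells (500-1,000/well) in growth media were settled 5 h at 37 degrees C, then given compounds for 48 h. Viability was read as CellTiter-Glo luminescence. Primary runs used MIPE at 11 points (0.78 nM-46 µM) and NPC at 8 points (0.59 nM-46 µM); follow-ups used 11 points.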

The nature of experiment [7]: qHTS of pediatric cancer cell lines to identify multiple opportunities for drug repurposing: Primary screen for BT-12 cells (AID 1347101). Further: nearly all actives have a fitted effect of over 25% in size. Further: potency means the concentration at half of the fitted maximal effect. In outline:
as §2

Experiment [8] can be described thus: qHTS of pediatric cancer cell lines to identify multiple opportunities for drug repurposing: Primary screen for Rh18 cells (AID 1347102). Further: nearly all actives have a fitted effect of over 65% in size. Further: potency means the concentration at half of the fitted maximal effect. Summed up:
as §3

Experiment [9] is described as follows: qHTS of pediatric cancer cell lines to identify multiple opportunities for drug repurposing: Primary screen for OHS-50 cells (AID 1347103). Further: nearly all actives have a fitted effect of over 40% in size. Further: potency means the concentration at half of the fitted maximal effect. In outline: as §2
A short description of experiment [10]: qHTS of pediatric cancer cell lines to identify multiple opportunities for drug repurposing: Primary screen for RD cells (AID 1347104). Further: nearly all actives have a fitted effect of over 55% in size. Further: potency means the concentration at half of the fitted maximal effect. In outline: as §1
The nature of experiment [11]: qHTS of pediatric cancer cell lines to identify multiple opportunities for drug repurposing: Primary screen for MG 63 (6-TG R) cells (AID 1347105). Further: nearly all actives have a fitted effect of over 50% in size. Further: potency means the concentration at half of the fitted maximal effect. Summed up:
as §1

Experiment [12] in a line: qHTS of pediatric cancer cell lines to identify multiple opportunities for drug repurposing: Primary screen for control Hh wild type fibroblast cells (AID 1347106).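 Further: series mostly up to about 46 µM; a drop in luminescence marks cytotoxicity and a rise apparent proliferation; nearly all actives have a fitted effect of over 55% in size.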 In outline:
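Viability after 48 h compound treatment at 37C, 500-1,000 cells/well, read as ATP luminescence with CellTiter-Glo. Primary screens used 11-point (MIPE, 0.78 nM-46 µM) or 8-point (NPC, 0.59 nM-46 µM) final concentrations; follow-up screens used 11-point dilutions.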

Experiment [13] in a line: qHTS of pediatric cancer cell lines to identify multiple opportunities for drug repurposing: Primary screen for Rh30 cells (AID 1347107). Further: series mostly up to about 46 µM; nearly all actives have a fitted effect of over 75% in size. Summed up: as §3
Experiment [14] can be described thus: qHTS of pediatric cancer cell lines to identify multiple opportunities for drug repurposing: Primary screen for Rh41 cells (AID 1347108). Further: nearly all actives have a fitted effect of over 70% in size. Further: potency means the concentration at half of the fitted maximal effect. Summed up:
as §1

Experiment [15] is described as follows: qHTS of pediatric cancer cell lines to identify multiple opportunities for drug repurposing: Primary screen for U-2 OS cells (AID 1347096). Further: nearly all actives have a fitted effect of over 50% in size. In outline: as §3
Experiment [16] can be described thus: qHTS of pediatric cancer cell lines to identify multiple opportunities for drug repurposing: Confirmatory screen for A673 cells (AID 1347110).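 Further: potency means the concentration at half of the fitted maximal effect; cells exposed to compound for 48 h before the viability read; nearly all actives have a fitted effect of over 65% in size.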 In outline:
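A673 cells seeded at 500-1,000 cells/well, rested 5 h, then dosed; primary MIPE 11-point (0.78 nM to 46 µM), NPC (0.59 nM to 46 µM); confirmatory 11-point. CellTiter-Glo luminescence after 48 h.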

Experiment [17] is described as follows: qHTS of pediatric cancer cell lines to identify multiple opportunities for drug repurposing: Confirmatory screen for SK-N-MC cells (AID 1347111).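 Further: potency means the concentration at half of the fitted maximal effect; cells exposed to compound for 48 h before the readout; nearly all actives have a fitted effect of over 70% in size.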 Summed up:
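Metabolically active cells were quantified by ATP-dependent luminescence (CellTiter-Glo, 15 min at room temperature) following 48 h treatment. Cells had been plated at 500-1,000 per well and settled for 5 h beforehand.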

Experiment [18] is described as follows: qHTS of pediatric cancer cell lines to identify multiple opportunities for drug repurposing: Confirmatory screen for BT-12 cells (AID 1347112). Further: potency means the concentration at half of the fitted maximal effect; nearly all actives have a fitted effect of over 55% in size. In outline:
as §3

Consider ten compounds from PubChem BioAssay (NCATS).

Results filed as inconclusive are left out. Values without a mark were called inactive. Activity calls are given as the source filed them. The call rests on the fitted dose curve; in most records, active means well fitted curve in the direction sought with a large enough effect; inconclusive means small, poorly fitted or top-dose-only effect, or another doubt; inactive means no such curve, though single readings can be large; an effect the other way counts as inactive or inconclusive.

Consider `C#CCN(C)[C@H](C)Cc1ccccc1`, for which the Potency entry in experiment [1], in experiment [2], in [3], in experiment [4], in [5] and in experiment [6] was “inactive” each time. Further, the Potency result in experiment [7], in experiment [8], in [9], in experiment [10], in experiment [11] and in experiment [12] was “inactive” in each case. Besides, the Potency result in experiment [13] and in experiment [14] was “inactive” throughout.

`C[C@@H]1[C@@H](C(=O)C[C@H]2O[C@@H]3O[C@]4(C)CC[C@@H]5[C@H](C)CC[C@@H]([C@H]2C)[C@@]35OO4)O[C@@H]2O[C@]3(C)CC[C@H]4[C@H](C)CC[C@@H]1[C@@]24OO3`: the Potency in experiment [1] was 1.09 µM (active); in [2], 0.469 µM (active); in [5], 4.69 µM (active); in experiment [6], 16.6 µM (active); in experiment [7] it was 0.432 µM (active); in experiment [9], 0.385 µM (active). The results for the Potency in experiment [16], in experiment [17] and in [18] were 6.57 µM (active), 2.93 µM (active) and 14.7 µM (active), respectively. Moreover, the Potency result in experiment [15], in experiment [8], in [11], in experiment [12] and in experiment [13] was “inactive” in each case.

Turning to `O=[N+]([O-])c1cc([As](=O)(O)O)ccc1O`, the Potency entry in experiment [1], in [2], in experiment [3], in experiment [4], in experiment [5] and in experiment [6] was “inactive” throughout. Moreover, the Potency result in experiment [7], in [8], in experiment [9], in experiment [10], in experiment [12] and in [13] was “inactive” in each case. For the same compound, in experiment [14], the Potency result is “inactive”.

For `CC(C)(C)NCC(O)c1cc(Cl)c(N)c(Cl)c1` (stereo not given), the Potency result in experiment [1], in experiment [2], in [3], in experiment [4], in experiment [5] and in experiment [6] was “inactive” each time. Besides, the Potency result in experiment [7], in [8], in [9], in [10], in [11] and in experiment [12] was “inactive” each time. Besides, the Potency result in experiment [13] and in experiment [14] was “inactive” throughout.

As to `CN1CCN(C(=O)O[C@H]2c3nccnc3C(=O)N2c2ccc(Cl)cn2)CC1`, the Potency entry in experiment [1], in experiment [2], in experiment [3], in experiment [4], in experiment [5] and in experiment [6] was “inactive” in each case. The Potency result in experiment [7], in [8], in [9], in [10], in experiment [12] and in [13] was “inactive” throughout. Further, the Potency entry in experiment [14] was “inactive”.

In the case of `Clc1cccc(N2CCNCC2)c1`, the Potency entry in [1], in [2], in [3], in experiment [4], in experiment [5] and in experiment [6] was “inactive” each time. Moreover, the Potency entry in [7], in experiment [8], in experiment [10], in experiment [11], in experiment [12] and in experiment [13] was “inactive” throughout. Also, in experiment [14], the Potency result is “inactive”.

Take `CC[C@@H](CO)NC(=O)[C@@H]1C=C2c3cccc4[nH]cc(c34)C[C@H]2N(C)C1`: the Potency entry in [1], in experiment [2], in [3], in experiment [4], in experiment [5] and in experiment [6] was “inactive” each time. The Potency entry in experiment [7], in experiment [8], in [9], in experiment [10], in experiment [11] and in experiment [12] was “inactive” throughout. The Potency entry in experiment [13] and in [14] was “inactive” each time.

For `Oc1cccc2cccnc12`, the Potency entry in experiment [1], in experiment [8] and in experiment [13] was “inactive” in each case.

As to `CO[C@]12CC[C@@]3(C[C@@H]1[C@](C)(O)C(C)(C)C)[C@@H]1Cc4ccc(O)c5c4[C@@]3(CCN1CC1CC1)[C@H]2O5`, the Potency in experiment [1] was 39.6 µM (active); in [3] it was 30.3 µM (active); in experiment [9] it was 25 µM (active); in [11] it was 30.3 µM (active).

With `COC[C@H]1OC(=O)c2coc3c2[C@@]1(C)C1=C(C3=O)C2CCC(=O)[C@@]2(C)C[C@H]1OC(C)=O` (stereo not given in full), the Potency was 0.833 µM (active) in [2]; 4.69 µM (active) in [3]; 11.8 µM (active) in experiment [5]; 11.8 µM (active) in [6]; 20.9 µM (active) in experiment [8]; 4.32 µM (active) in [9]. For the same compound, the Potency in experiment [10] and in [14] was 18.7 µM (active) each time.
